Compounds with a hit are over-represented: about 32% of the library has one in this group of screens.
CYP2C19 inhib = inhibitors of human CYP2C19; inhibition, % at 5 µM; 96,000 tested, 21% active; CYP2C19 Supersomes, luciferin-H EGE luminescence, 30 min; P33261;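 active means CYP2C19 inhibition above a set limit at 5 µM in the primary screen, cut at about 50% in these data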;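 further: plate controls were negative control wells for no effect and 2.5 mM tranylcypromine positive control for full effect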
PostGolgi yeast = growth inhibition of a yeast mutant, post-Golgi transport screen. post-Golgi transport phenotypic cell assay. inhibition, % at 10 µM. 98,000 tested, 0.9% active. AID 739;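 further: yeast cells grown in 1536-well plates; yeast grown about 18 h at 30C before absorbance read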
CYP2C9 inh = blocks human cytochrome P450 2C9; P11712; CYP2C9 Supersomes, luciferin-H conversion, luminescence; inhibition, % at 5 µM; 96,000 tested, 20% active; AID 777;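 active means blocking of liver enzyme CYP2C9 beyond about 50% at 5 µM, limit read from the data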
Target sequence (P11712 whole entry, looked up): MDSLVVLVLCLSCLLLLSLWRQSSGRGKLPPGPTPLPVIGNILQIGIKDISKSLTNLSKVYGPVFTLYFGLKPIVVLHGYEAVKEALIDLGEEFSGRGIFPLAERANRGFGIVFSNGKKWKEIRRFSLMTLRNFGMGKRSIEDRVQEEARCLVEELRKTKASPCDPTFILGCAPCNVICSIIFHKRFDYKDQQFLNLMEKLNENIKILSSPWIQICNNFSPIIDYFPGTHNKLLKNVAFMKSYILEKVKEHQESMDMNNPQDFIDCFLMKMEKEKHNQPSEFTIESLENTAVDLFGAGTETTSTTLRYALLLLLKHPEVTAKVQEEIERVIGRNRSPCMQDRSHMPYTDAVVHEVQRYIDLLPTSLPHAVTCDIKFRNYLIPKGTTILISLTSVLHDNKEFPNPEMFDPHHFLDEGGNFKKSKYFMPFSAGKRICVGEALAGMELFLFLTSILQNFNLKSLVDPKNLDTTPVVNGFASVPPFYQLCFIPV
CYP2C9 act = activators of human CYP2C9; P11712; recombinant CYP2C9, luciferin-H conversion, luminescence; stronger effect = higher value; factor 1 = untreated enzyme, 0 = blocked; 96,000 tested, 1.4% active; activation factor at 5 µM;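 active means activation factor of 2 or more for CYP2C9 at a 5 µM dose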;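 further: 0 = sulfaphenazole-blocked wells and 1 = vehicle-only wells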
CYP2C19 activ = activators of human cytochrome P450 2C19; P33261; recombinant CYP2C19, luciferin-H EGE luminescence; stronger effect = higher value; 0 = fully inhibited enzyme, 1 = untreated enzyme; activation factor at 5 µM; 96,000 tested, under 10 active; AID 1025;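 active means activation factor of at least 2 at 5 µM in the primary screen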;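 further: 0 = wells with 2.5 mM tranylcypromine and 1 = vehicle-only wells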
PostGolgi ctrl = yeast control strain growth, post-Golgi counter-screen. efflux-deficient yeast background strain, growth absorbance A615, 16 h. inhibition, % at 10 µM. 98,000 tested, 5% active. AID 738
The depositor's hits bear a star; x = no result given. Unless noted, no stated cut-off is given here; in the data, active means inhibition above about 30%; inactive means the rest.

SMILES	CYP2C19 inhib	PostGolgi yeast	CYP2C9 inh	CYP2C9 act	CYP2C19 activ	PostGolgi ctrl
CCCc1nc2ccccc2c(C(=O)OC2CCOC2=O)c1CC (stereo not given)	53*	8	65*	0.3	0.5	16
CC1(CCc2ccc(O)cc2)NC(=O)NC1=O (stereo not given)	2	-6	0	1	1	-2
CCOC(=O)C1=C(c2cccc(Oc3ccccc3)c2)NC(=S)NC1C (stereo not given)	100*	8	99*	0	0	25
Cc1ccc(NS(=O)(=O)c2cc(C(=O)O)ccc2Cl)c(C)c1	x	-1	x	x	x	5
NC(=O)Cc1c[nH]c2cccc(O)c12	0	x	1	1	1	x
Cn1c(=O)c2c(ncn2CC(=O)N2CCN(c3cccc(Cl)c3)CC2)n(C)c1=O	9	-8	11	0.9	0.9	15
O=[N+]([O-])c1ccc(Sc2ccc(Cl)c(Cl)c2)nc1	6	2	-2	1	0.9	2
COc1ccc(C(CNC(=O)c2cc(=O)[nH]c3ccccc23)N2CCCC2)cc1 (stereo not given)	4	2	11	0.9	1	3
Cc1ccc(OCc2nnc(SCc3cc(=O)[nH]c4ccccc34)o2)cc1	-1	-2	-1	1	1	11
C=C(C)CSc1nnc(-c2cc(OC)c(OC)c(OC)c2)n1N	22	16	28	0.7	0.8	-3
COc1ccc(C(=O)N2CCc3cc(OC)c(OC)cc3C2c2cccc([N+](=O)[O-])c2)cc1OC (stereo not given)	19	-4	69*	0.3	0.8	5
COc1ccc(-c2nc3n(n2)C(c2ccccc2Cl)C(C(N)=O)=C(C)N3)cc1 (stereo not given)	53*	-2	15	0.8	0.5	12
CCC(Sc1ncccc1C(=O)OCCN1CCCC1=O)C(=O)NCc1ccco1 (stereo not given)	-9	3	15	0.9	1.1	0
CCOC(=O)C(C(=O)OCC)C(C(=O)OCC)N1CCOCC1 (stereo not given)	-3	4	53*	0.5	1	5
COc1cc(C(=O)Nc2ccc(N(C)C)cc2)cc(OC)c1OC	70*	3	27	0.7	0.3	-4
O=C(Nc1cccc2ccccc12)/C(Cl)=C/c1ccccc1	4	-4	-199	3*	1	3
Cc1ncsc1C(=O)N1N=C2/C(=C/c3ccc(N4CCOCC4)cc3)CCCC2C1c1ccc(N2CCOCC2)cc1 (stereo not given)	-4	-2	-5	1.1	1	16
COc1cccc(C(O)c2nc3ccccc3n2C(C)C)c1 (stereo not given)	91*	-2	23	0.8	0.1	-2
Cc1sc2nc(CN3CCOCC3)nc(NCCc3ccccc3)c2c1C	40	13	90*	0.1	0.6	-7
COC(=O)CCS(=O)(=O)c1nc(-c2ccccc2)cc(C(F)(F)F)n1	36	0	42	0.6	0.6	57*
CC(=O)NCCc1nc2ccccc2[nH]1	x	2	x	x	x	4
Fc1ccc(CSc2nncn2NCc2ccc3c(c2)OCO3)cc1	93*	15	83*	0.2	0.1	2
CC/C(=N\NC(=O)c1csc(C)c1C)c1cccs1	75*	-10	14	0.9	0.3	7
OCC#Cc1cnc2ccccc2c1	27	-3	15	0.8	0.7	-1
CSc1nc(C)cc(-n2ccc(=O)[nH]c2=O)n1	-20	11	-26	1.3	1.2	11
SMILES	CYP2C19 inhib	PostGolgi yeast	CYP2C9 inh	CYP2C9 act	CYP2C19 activ	PostGolgi ctrl
Cc1nn(-c2ccccc2)c2c1C1(C(=O)Nc3ccccc31)N1C(=N2)Sc2ccccc21 (stereo not given)	28	9	42	0.6	0.7	12
COCCN(CC(=O)NCC1CCCO1)C(=O)CCC(=O)Nc1cc(C)on1 (stereo not given)	-17	-2	-6	1.1	1.2	-4
O=C(Cc1cccs1)Nc1cccnc1	7	6	6	0.9	0.9	-4
Brc1ccc2[nH]c3c(N4CCc5ccccc5C4)ncnc3c2c1	6	42*	92*	0.1	0.9	76*
COc1ccccc1NC(=O)c1oc2ccc(C)cc2c1C	4	6	-103	2*	1	3
CCOC(=O)N1CCN(C(=O)CSCC(=O)Nc2nc(-c3ccc4c(c3)OCO4)cs2)CC1	42	-2	73*	0.3	0.6	8
COc1ccccc1CN=Cc1[nH]c2ccc(Br)c(Cl)c2c1O	85*	0	73*	0.3	0.2	18
N#CCc1ccc(C(=O)c2ccccc2F)s1	25	4	4	1	0.7	6
COc1ccccc1C(=O)Nc1sc2c(c1C(=O)NCc1ccco1)CCCC2	18	-6	84*	0.2	0.8	8
Cc1ccc2oc(=O)c3cnn(CC(=O)N4CCN(c5ccccc5)CC4)c3c2c1	5	-1	6	0.9	0.9	9
Cc1ccc(-c2cnc(-c3ccncc3)o2)cc1	98*	13	64*	0.4	0	10
COc1ccc(-c2nnc(COc3ccc4ccccc4c3)o2)cc1OC	47	-4	35	0.6	0.5	10
CCOC(=O)c1c(-c2ccc(OC)cc2)csc1NC(=O)CCN1C(=O)c2ccccc2C1=O	55*	5	78*	0.2	0.4	8
Cc1ccc(S(=O)(=O)N(C)Cc2nc(-c3ccc(Br)cc3)no2)cc1	20	1	-3	1	0.8	4
Cc1nc([N+](=O)[O-])c(Br)n1CC(=O)c1ccccc1	51*	3	17	0.8	0.5	11
Cc1ccc(Cn2c(-n3nc(C)cc3C)nc3c2c(=O)[nH]c(=O)n3C)cc1	15	6	10	0.9	0.8	2
CCn1c(Cn2nnc(-c3ccccc3)n2)nnc1SCc1ccc(Cl)c(Cl)c1	15	2	38	0.6	0.9	46*
CCOC(=O)N1CCN(c2c(Nc3cc(C)[nH]n3)c(=O)c2=O)CC1	-1	-2	0	1	1	2
Fc1ccccc1CSc1nnc(-c2ccccc2)o1	87*	-5	77*	0.2	0.1	11
CC1=C(C(=O)OC2CCCCC2)C(c2ccco2)C2=C(CC(C)(C)CC2=O)N1 (stereo not given)	1	19	3	1	1	41*
Cc1ccc(NC(=O)c2cc(=O)c3ccccc3o2)cc1	30	0	7	0.9	0.7	2
CC1=C(C(=O)OC(C)C)C(C2CC=CCC2)NC(=O)N1 (stereo not given)	65*	12	8	0.9	0.4	8
CCOC(=O)C1=C(C)N=C2SC(C)C(=O)N2C1c1cccc(F)c1 (stereo not given)	25	-9	25	0.8	0.8	9
COC(=O)c1ccc(CSc2nnc(NC(=O)C3CCCO3)s2)cc1 (stereo not given)	32	3	70*	0.3	0.7	4
COc1cc2ccccc2cc1C(=O)N1CCN(C)CC1	44	-5	-19	1.2	0.6	9

Screens deposited in PubChem BioAssay by several laboratories.
